Results on 8 compounds are retold here after PubChem BioAssay (Tox21).

Several values for one entry are separate records, joined by “and”; a condition that tells them apart may be missing. Equal entries are not always repeated. Inconclusive results are not listed. Activity calls are given as the source filed them. Unless noted, calls follow the shape of the dose curve; as a rule, active = well fitted curve in the direction sought with a large enough effect in the repeat runs; inconclusive = weak or mixed curves; inactive = no such curve, though single readings can be large; an effect the other way counts as inactive or inconclusive.

For test [1], the target named is Estrogen receptor (Homo sapiens) (UniProt P03372). Briefly: qHTS assay to identify small molecule antagonists of the estrogen receptor alpha (ER-alpha) signaling pathway using the BG1 cell line in the presence of 0.1 nM 17-beta-estradiol (AID 1259244). Also: nearly all actives have a fitted effect of over 50% in size. Also: potency is read from the fitted curve at half-maximal effect. The essentials:
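Compounds were tested against 0.1 nM (final) 17beta-estradiol in VM7Luc4E2 cells, which express full-length ER-alpha and an ERE-luciferase reporter; luminescence was recorded following 22 h exposure.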
On the technique in general: Quantitative high-throughput screening tests each substance at several concentrations.

The nature of test [2]: qHTS assay to identify small molecule phospholipidosis (PLD) inducers (AID 1259344; active = well fitted curve in the direction sought with a large enough effect; an effect the other way counts as inactive or inconclusive). In outline:
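Cells (HepG2, 900 per well) attach for 4 h, receive LipidTOX Red and compound together, incubate 24 h at 37 C, are fixed 30 min with paraformaldehyde/Hoechst, then imaged at one site per well.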

Test [3] can be described thus: qHTS assay to identify small molecule HDAC inhibitors (AID 1259364). Also: potency is read from the fitted curve at half-maximal effect.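 Also: wild-type HCT-116 cells with endogenous class I/II HDAC activity; nearly all actives have a fitted effect of over 45% in size.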 The essentials:
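Screening used wild-type human colon HCT-116 cells incubated overnight, dosed with compounds for 2 hours, and assayed with a homogeneous luminogenic HDAC I/II reagent for 30 minutes at room temperature.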

Test [4] in a line: qHTS assay to identify small molecule HDAC inhibitors - cell viability counter screen (AID 1259365). Also: nearly all actives have a fitted effect of over 50% in size. Also: potency is read from the fitted curve at half-maximal effect. The essentials:
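Measured quantity is CellTiter-Glo luminescence from wild-type HCT-116 cells after compound incubation of 2hr at 37C, 5% CO2; reagent developed 30min at room temperature.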

Test [5] in a line: qHTS assay to identify small molecule agonists of the sonic hedgehog signaling (Shh) pathway (AID 1259368; calls by dose curve;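 also: NIH/3T3-derived 3T3Gli1-Luc cells carrying a stable Gli1-driven firefly luciferase reporter; series mostly up to about 92 µM; nearly all actives have a fitted effect of over 15% in size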). In outline:
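Hedgehog pathway agonism scored by increased firefly luciferase luminescence in 3T3Gli1-Luc cells treated 24 hr at 37 C; detection used a 30 min room-temperature reagent incubation.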

A short description of test [6]: qHTS assay to identify small molecule antagonists of the sonic hedgehog signaling (Shh) pathway (AID 1259369; calls by dose curve; also: nearly all actives have a fitted effect of over 45% in size; also: potency is read from the fitted curve at half-maximal effect). The essentials: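 NIH/3T3 stable Gli1-Luc clone, 2,000 cells/well, 4hr settle; cpd + conditioned medium 24hr; Luc reagent 30min RT; luminescence.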
Test [7] in a line: qHTS assay to identify small molecule agonists of the androgen receptor (AR) signaling pathway in the presence of an antagonist - cell viability counter screen (AID 1259379). Also: nearly all actives have a fitted effect of over 25% in size. Also: potency is read from the fitted curve at half-maximal effect. The essentials:
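MDA-kb2 viability measured by CellTiter-Fluor fluorescence in the same wells as the luciferase signal; nilutamide 3.0uM final; 15-point compound titration; 16 hr at 37C.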

The nature of test [8]: qHTS assay to identify small molecule agonists of the estrogen receptor beta (ER-beta) signaling pathway - cell viability counter screen (AID 1259380). Also: nearly all actives have a fitted effect of over 30% in size. Also: potency is read from the fitted curve at half-maximal effect. The essentials:
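Measured: luminescence from CellTiter-Glo after 30 min at room temperature, added to wells already read for the LiveBLAzer FRET reporter (2 hr substrate); ER-beta-UAS-bla HEK293T cells had 16 hr compound treatment at 37C, 5% CO2.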

The nature of test [9]: qHTS assay to identify small molecule antagonists of the estrogen receptor beta (ER-beta) signaling pathway - cell viability counter screen (AID 1259382). Also: nearly all actives have a fitted effect of over 55% in size. Also: potency is read from the fitted curve at half-maximal effect. The essentials:
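Readout: luminescence, CellTiter-Glo, same wells as bla assay. System: ER-beta-UAS-bla GripTite HEK293T, 2% charcoal-stripped FBS. Exposure: compounds plus 1nM 17-beta-estradiol, 16 hr, 37C.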

The target of test [10] is Estrogen receptor (Homo sapiens) (UniProt P03372). The test can be described thus: qHTS assay to identify small molecule agonists of the estrogen receptor alpha (ER-alpha) signaling pathway in the presence of an antagonist (AID 1259383; calls by dose curve; also: nearly all actives have a fitted effect of over 15% in size; also: potency is read from the fitted curve at half-maximal effect; as to activation: top concentration of the series differs between compounds). In outline: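 Quantitative HTS confirmation: compounds titrated at 15 concentrations onto estrogen-deprived VM7Luc4E2 cells carrying a four-ERE luciferase construct, with ICI-182,780 present at 10.0nM final. Signal is luminescence after 22hr exposure.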
Chain of Estrogen receptor (Homo sapiens) (P03372 whole entry, looked up): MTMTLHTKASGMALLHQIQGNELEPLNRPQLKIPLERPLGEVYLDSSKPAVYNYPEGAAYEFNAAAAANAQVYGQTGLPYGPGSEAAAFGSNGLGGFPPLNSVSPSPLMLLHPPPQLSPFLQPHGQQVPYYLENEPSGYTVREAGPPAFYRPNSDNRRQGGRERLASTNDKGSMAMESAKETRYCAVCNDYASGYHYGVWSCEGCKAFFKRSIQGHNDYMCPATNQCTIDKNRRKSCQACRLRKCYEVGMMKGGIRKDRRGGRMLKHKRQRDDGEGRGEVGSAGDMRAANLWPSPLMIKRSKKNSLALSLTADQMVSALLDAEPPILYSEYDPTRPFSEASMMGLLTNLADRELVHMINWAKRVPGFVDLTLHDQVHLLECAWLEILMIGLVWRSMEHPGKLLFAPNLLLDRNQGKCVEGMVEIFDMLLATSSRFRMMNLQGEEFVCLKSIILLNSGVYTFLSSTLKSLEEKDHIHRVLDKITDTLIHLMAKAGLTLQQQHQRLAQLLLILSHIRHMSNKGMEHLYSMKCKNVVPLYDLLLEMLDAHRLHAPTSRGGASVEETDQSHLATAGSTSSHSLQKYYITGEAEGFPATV

The nature of test [11]: qHTS assay to identify small molecule agonists or antagonists of the thyroid stimulating hormone receptor (TSHR) signaling pathway - wild type cell line counter screen (AID 1259384; calls by dose curve). The essentials: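 Wild-type HEK293 cells were plated 18 h at 37 C/5% CO2, pin-dosed with compound plus Ro20-1724 medium, held 30 min at room temperature, then given cAMP-d2 and anti-cAMP-cryptate; fluorescence was read after 1 h. Fifteen concentrations, triplicate.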

The target in test [12] is Thyrotropin receptor (Homo sapiens) (UniProt P16473). Briefly: qHTS assay to identify small molecule antagonists of the thyroid stimulating hormone receptor (TSHR) signaling pathway (AID 1259385; calls by dose curve; also: nearly all actives have a fitted effect of over 20% in size). The essentials:
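TSHR-HEK293 cells were plated and held 18 h at 37C/5% CO2, then given compound plus Ro20-1724 and stimulated with TSH at 1.5 ng/mL final. After 30 min at room temperature, cAMP was detected with cAMP-d2/anti-cAMP-cryptate (1 h) by fluorescence.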

Test [13] is described as follows: qHTS assay to identify small molecule agonists of the sonic hedgehog signaling (Shh) pathway - cell viability counter screen (AID 1259366). Also: nearly all actives have a fitted effect of over 50% in size. Also: potency is read from the fitted curve at half-maximal effect. The essentials: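 In quantitative high-throughput format, 3T3 Gli1-Luc cells were exposed to compounds for 24hr and multiplexed for viability using CellTiter-Fluor, incubated 1hr at 37C before the fluorescence read.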
A short description of test [14]: qHTS assay to identify small molecule antagonists of the sonic hedgehog signaling (Shh) pathway - cell viability counter screen (AID 1259367). Also: nearly all actives have a fitted effect of over 55% in size. Also: potency is read from the fitted curve at half-maximal effect. The essentials:
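Cytotoxicity was assessed in parallel with Shh reporter activity by measuring live-cell protease fluorescence (CellTiter-Fluor) in NIH/3T3 cells stably carrying Gli1-Luc, treated with compound under conditioned medium stimulation for 23 hr plus 1 hr reagent incubation.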

Test [15] addresses Estrogen receptor beta (Homo sapiens) (UniProt Q92731). Briefly: qHTS assay to identify small molecule agonists of the estrogen receptor beta (ER-beta) signaling pathway (AID 1259377; active = well fitted activation curve with a large enough effect in the signal ratio in the repeat runs, not every such curve was filed as active; the % refers to the signal ratio; also: potency is read from the fitted curve at half-maximal effect). The essentials:
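Reporter cells (HEK293T, ER-beta-UAS-bla) receive compounds or DMSO after a 6 hr pre-incubation. They then incubate 16 hr at 37C/5% CO2, and fluorescence from LiveBLAzer B/G substrate is measured after 2 hours at room temperature.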

Test [16] shares this target. The test can be described thus: qHTS assay to identify small molecule antagonists of the estrogen receptor beta (ER-beta) signaling pathway (AID 1259378; active = well fitted inhibition curve with a large enough effect in the signal ratio in the repeat runs, not every such curve was filed as active; the % refers to the signal ratio; also: potency is read from the fitted curve at half-maximal effect). In outline: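 ER-beta-UAS-bla HEK293T (GripTite) cells in 2% charcoal-stripped FBS medium were preincubated 6 hr at 37C, dosed with compound, then stimulated with 1 nM E2 (final) for 16 hr; beta-lactamase reporter read by B/G FRET fluorescence after 2 hr substrate loading.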

A short description of test [17]: qHTS assay to identify small molecule agonists of the estrogen receptor alpha (ER-alpha) signaling pathway in the presence of an antagonist - cell viability counter screen (AID 1259386).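 Also: cells exposed to compounds for 22 h at 37 °C before the viability read; nearly all actives have a fitted effect of over 30% in size.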 Also: potency is read from the fitted curve at half-maximal effect. The essentials:
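The test measures whether compounds kill ER-alpha reporter cells (VM7Luc4E2) under antagonist co-treatment (ICI-182,780, 10.0nM). Fluorescence from CellTiter-Fluor is read after a 22hr exposure.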

The target of test [18] is Androgen receptor (Homo sapiens) (UniProt P10275). Briefly: qHTS assay to identify small molecule antagonists of the androgen receptor (AR) signaling pathway using the MDA cell line in the presence of 0.5 nM R1881 (AID 1259243). Also: potency is read from the fitted curve at half-maximal effect; nearly all actives have a fitted effect of over 50% in size. In outline: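 With R1881 held at 0.5 nM (final), compound effects on MMTV-luciferase expression in MDA-kb2 cells were scored by luminescence after a 16 hr, 37C incubation.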
Chain of Androgen receptor (Homo sapiens) (P10275 whole entry, looked up): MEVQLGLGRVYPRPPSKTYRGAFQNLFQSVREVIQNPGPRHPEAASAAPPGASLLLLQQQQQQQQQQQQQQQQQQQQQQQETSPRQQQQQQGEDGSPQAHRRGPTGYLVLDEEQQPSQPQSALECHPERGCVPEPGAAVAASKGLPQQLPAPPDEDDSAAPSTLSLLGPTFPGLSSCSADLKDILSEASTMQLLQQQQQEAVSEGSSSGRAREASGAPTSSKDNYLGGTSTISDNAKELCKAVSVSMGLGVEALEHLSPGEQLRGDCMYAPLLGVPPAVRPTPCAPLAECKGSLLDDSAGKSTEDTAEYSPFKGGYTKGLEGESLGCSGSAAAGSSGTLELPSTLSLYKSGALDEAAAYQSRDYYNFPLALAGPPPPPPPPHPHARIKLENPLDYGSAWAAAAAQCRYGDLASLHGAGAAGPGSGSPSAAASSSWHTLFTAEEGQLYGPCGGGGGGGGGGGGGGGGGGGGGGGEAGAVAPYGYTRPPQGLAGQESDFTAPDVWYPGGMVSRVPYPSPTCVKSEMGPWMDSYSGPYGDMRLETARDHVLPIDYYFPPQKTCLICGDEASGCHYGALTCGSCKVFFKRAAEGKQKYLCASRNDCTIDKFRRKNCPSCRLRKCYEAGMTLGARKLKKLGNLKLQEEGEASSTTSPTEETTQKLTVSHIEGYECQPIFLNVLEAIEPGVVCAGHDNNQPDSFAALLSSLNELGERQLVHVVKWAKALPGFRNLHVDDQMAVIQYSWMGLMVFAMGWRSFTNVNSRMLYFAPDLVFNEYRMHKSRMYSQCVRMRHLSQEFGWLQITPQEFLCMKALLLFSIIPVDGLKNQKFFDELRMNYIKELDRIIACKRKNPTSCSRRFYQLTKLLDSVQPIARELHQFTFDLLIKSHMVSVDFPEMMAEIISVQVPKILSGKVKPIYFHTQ

Test [19] has the same target. The test can be described thus: qHTS assay to identify small molecule agonists of the androgen receptor (AR) signaling pathway in the presence of an antagonist (AID 1259381; calls by dose curve; also: nearly all actives have a fitted effect of over 15% in size). The essentials:
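Luminescent ONE-Glo read, 30min at room temperature, follows 16hr compound exposure (15 concentrations) of MDA-kb2 cells at 37C, 0% CO2, with nilutamide added at 3.0uM final.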

Test [20] deals with Progesterone receptor (Homo sapiens) (UniProt P06401). Briefly: qHTS assay to identify small molecule agonists of the progesterone receptor (PR) signaling pathway (AID 1346784; calls by dose curve; also: nearly all actives have a fitted effect of over 30% in size). In outline:
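Reporter assay, GripTite PR-UAS-bla HEK 293T cells: 16 hr exposure to DMSO-dissolved compounds at 37C, 5% CO2, in steroid-depleted (2% charcoal-stripped FBS) medium; beta-lactamase measured by FRET fluorescence.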

Chain of Estrogen receptor beta (Homo sapiens) (Q92731 whole entry, looked up): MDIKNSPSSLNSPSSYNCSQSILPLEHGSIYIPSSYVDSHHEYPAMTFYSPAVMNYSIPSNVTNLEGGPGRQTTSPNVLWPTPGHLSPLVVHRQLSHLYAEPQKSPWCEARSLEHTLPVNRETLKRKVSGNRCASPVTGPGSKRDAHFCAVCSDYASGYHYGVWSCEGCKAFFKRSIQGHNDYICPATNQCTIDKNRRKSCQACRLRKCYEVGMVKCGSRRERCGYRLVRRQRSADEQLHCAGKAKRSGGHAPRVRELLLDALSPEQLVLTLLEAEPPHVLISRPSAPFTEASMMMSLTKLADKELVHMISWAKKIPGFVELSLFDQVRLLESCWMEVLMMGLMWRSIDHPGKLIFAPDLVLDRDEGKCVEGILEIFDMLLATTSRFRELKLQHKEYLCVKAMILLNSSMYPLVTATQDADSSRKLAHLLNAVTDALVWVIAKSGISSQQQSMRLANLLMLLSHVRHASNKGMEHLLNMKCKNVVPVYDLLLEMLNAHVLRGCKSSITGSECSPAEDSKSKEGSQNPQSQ
Chain of Progesterone receptor (Homo sapiens) (P06401 whole entry, looked up): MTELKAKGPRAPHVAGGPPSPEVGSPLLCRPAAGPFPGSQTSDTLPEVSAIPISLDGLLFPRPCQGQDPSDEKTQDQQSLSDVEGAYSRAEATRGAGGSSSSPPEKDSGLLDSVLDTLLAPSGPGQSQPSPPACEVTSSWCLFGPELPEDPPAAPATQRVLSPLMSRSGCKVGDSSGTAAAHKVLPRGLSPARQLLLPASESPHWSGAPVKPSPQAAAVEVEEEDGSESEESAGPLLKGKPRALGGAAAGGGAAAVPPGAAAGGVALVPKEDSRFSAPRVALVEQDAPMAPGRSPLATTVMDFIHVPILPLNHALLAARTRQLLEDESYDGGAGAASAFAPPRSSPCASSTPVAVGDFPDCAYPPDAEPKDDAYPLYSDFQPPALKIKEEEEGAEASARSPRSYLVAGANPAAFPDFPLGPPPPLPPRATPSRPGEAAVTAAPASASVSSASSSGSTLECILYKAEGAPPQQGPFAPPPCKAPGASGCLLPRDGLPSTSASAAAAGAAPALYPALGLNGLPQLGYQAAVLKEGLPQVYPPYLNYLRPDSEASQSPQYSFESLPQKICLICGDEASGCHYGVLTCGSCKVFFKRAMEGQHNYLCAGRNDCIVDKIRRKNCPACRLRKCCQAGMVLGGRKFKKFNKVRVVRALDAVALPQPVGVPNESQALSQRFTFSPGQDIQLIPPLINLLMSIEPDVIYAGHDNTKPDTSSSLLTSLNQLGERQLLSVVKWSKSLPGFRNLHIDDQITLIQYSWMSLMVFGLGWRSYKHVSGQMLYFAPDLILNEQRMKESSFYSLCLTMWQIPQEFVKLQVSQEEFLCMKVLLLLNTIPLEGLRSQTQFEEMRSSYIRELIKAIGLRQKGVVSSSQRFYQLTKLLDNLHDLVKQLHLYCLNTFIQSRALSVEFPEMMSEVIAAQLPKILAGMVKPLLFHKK
Chain of Thyrotropin receptor (Homo sapiens) (P16473 whole entry, looked up): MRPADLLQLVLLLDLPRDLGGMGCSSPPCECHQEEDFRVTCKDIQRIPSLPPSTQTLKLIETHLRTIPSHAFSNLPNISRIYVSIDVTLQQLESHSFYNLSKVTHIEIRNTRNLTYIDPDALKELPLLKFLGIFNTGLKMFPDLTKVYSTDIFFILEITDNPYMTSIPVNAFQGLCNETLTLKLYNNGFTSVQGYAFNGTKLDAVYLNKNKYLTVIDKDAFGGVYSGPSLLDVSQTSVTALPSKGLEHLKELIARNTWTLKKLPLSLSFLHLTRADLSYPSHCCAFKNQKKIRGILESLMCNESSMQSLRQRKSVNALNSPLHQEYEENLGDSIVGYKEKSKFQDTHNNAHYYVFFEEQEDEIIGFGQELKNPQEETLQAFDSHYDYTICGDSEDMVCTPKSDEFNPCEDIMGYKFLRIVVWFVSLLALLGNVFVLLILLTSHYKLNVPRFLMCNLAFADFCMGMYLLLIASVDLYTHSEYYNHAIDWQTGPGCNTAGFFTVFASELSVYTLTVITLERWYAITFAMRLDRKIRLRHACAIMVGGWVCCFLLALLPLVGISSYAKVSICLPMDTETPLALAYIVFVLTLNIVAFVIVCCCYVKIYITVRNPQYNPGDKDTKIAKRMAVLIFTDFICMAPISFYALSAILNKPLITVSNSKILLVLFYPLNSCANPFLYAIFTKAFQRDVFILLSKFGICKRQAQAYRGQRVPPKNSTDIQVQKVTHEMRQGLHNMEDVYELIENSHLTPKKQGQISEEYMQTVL

`O=C(Nc1cccc(C(F)(F)F)c1)c1cc(Br)cc(Br)c1O`: the Potency is 4.86 µM (active) in test [1]; 3.86 µM (active) in test [3]; 1.72 µM (active) in test [6]; 4.33 µM (active) in test [7]; 24.3 µM (active) in [8]; 27.3 µM (active) in test [9]. For the same compound, the Potency entry in [2], in [4], in [5], in test [10] and in test [12] was “inactive” throughout. Also, the compound was classed as inactive in test [11].
Regarding `CC(C)(C)C(=O)OCOC(=O)[C@@H]1N2C(=O)[C@@H](NC(=O)[C@H](N)c3ccccc3)[C@H]2SC1(C)C`, the Potency entry in test [1], in [2], in test [3], in test [4], in [13] and in test [14] was “inactive” each time. The Potency result in test [6], in [15], in test [16], in test [7], in test [8] and in [9] was “inactive” throughout. The Potency entry in test [10], in test [12] and in test [17] was “inactive” throughout. For the same compound, the call in [11] was inactive.
As for `Oc1cc2ccccc2c2ccccc12`, the Potency in [18] is 10.9 µM (active); in test [4] it was 24.3 µM (active); in [13], 4.33 µM (active); in test [14], 6.86 µM (active); in test [6] it was 4.86 µM (active); in test [7], 13.7 µM (active). The results for the Potency in test [8], in [9] and in [17] were 5.45 µM (active), 7.7 µM (active) and 13.7 µM (active), respectively. Besides, the Potency entry in test [5], in [19] and in [10] was “inactive” throughout.
As to `O=C1Cc2cc(CCN3CCN(c4nsc5ccccc45)CC3)c(Cl)cc2N1`, the Potency entry in [1], in test [2], in test [3], in test [4], in [5] and in test [15] was “inactive” each time. The Potency entry in test [10] is “inactive”. The values for the Potency in [13], in test [6] and in [8] were 23.7 µM (active), 29.8 µM (active) and 23.7 µM (active), respectively. The compound was called inactive in [11].
Turning to `O=C(c1ccc(O)cc1O)c1ccc(O)cc1O`, the Potency in test [18] is 3.07 µM (active) and 3.06 µM (active); in test [6], 17.2 µM (active) and 24.3 µM (active); in test [15], 8.64 µM (active) and 7.7 µM (active); in [10], 9.7 µM (active) and 7.7 µM (active). Also, the Potency result in test [4], in test [13], in [5], in test [7], in test [8] and in [9] was “inactive” throughout. Moreover, the Potency result in test [17] and in test [20] was “inactive” each time. Further, the call in [11] was inactive.
Consider `CCOc1ccc2nc3cc(N)ccc3c(N)c2c1`, for which the Potency result in test [1], in test [2], in [3], in test [4], in [5] and in test [10] was “inactive” throughout.
Regarding `CCCCCOc1ccccc1/C(=C\SC)n1ccnc1`, the Potency in test [18] is 21.1 µM (active); in test [16], 10.6 µM (active); in test [8], 23.7 µM (active); in [9], 29.8 µM (active). In addition, the Potency entry in test [3], in test [4], in test [14], in test [5], in test [6] and in test [15] was “inactive” throughout. In addition, the Potency result in test [19], in test [10], in [17] and in [20] was “inactive” throughout. The outcome in [11] was inactive.
For the compound `CCCCCCC[N+](CC)(CC)CCCCc1ccc(Cl)cc1`, the Potency in test [1] was 11.9 µM (active); in [6], 0.168 µM (active); in test [7], 5.96 µM (active); in [8], 9.44 µM (active); in [17], 26.6 µM (active). Moreover, the Potency result in test [2], in test [3], in test [4], in test [13], in test [14] and in [5] was “inactive” in each case. The Potency entry in [15], in [9], in [10], in test [12] and in test [20] was “inactive” throughout. Besides, the outcome in [11] was inactive.
